Test [1] addresses Tumor necrosis factor receptor superfamily member 10B (Homo sapiens) (UniProt O14763). As to the kind of experiment: caspase-8 TRAIL sensitization, hit retest, confirmation, cell-based, NB7+caspase-8, with/without TRAIL, luminescence panel (AID 651596). The settings on record: NB7 neuroblastoma + caspase-8, TRAIL sensitization, luminescence viability, with TRAIL, mean of runs, at 10 µM, stronger effect = higher value.

Test in test [2]: as above
The settings on record: NB7 neuroblastoma + caspase-8, without TRAIL, luminescence viability, without TRAIL, mean of runs, at 10 µM.

Tumor necrosis factor receptor superfamily member 10B (Homo sapiens), sequence (O14763 whole entry, looked up): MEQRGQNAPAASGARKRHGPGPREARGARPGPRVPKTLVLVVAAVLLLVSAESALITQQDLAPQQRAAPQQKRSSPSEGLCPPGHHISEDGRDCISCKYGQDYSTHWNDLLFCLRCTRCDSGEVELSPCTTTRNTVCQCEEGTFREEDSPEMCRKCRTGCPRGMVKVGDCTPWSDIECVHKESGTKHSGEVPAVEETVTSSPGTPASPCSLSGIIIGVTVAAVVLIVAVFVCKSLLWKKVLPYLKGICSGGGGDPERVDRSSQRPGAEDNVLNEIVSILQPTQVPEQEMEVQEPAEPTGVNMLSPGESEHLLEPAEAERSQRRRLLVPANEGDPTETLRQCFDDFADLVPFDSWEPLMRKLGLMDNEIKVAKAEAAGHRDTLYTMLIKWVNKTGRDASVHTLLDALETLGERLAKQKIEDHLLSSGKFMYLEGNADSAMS

As for `c1csc(-c2ccc(N3CCOCC3)nn2)c1`, the activity in test [1] was determined as 69.5%; in test [2] it was 69.4%.

Regarding `O=C(Nc1nc2ccccc2[nH]1)c1ccccc1O`, the activity is 63.1% in test [1] and 65.9% in test [2].

On to `O=C(/C=C/c1ccc2c(c1)OCO2)Nc1cccnc1`, for which the activity is 71.1% in test [1] and 76.2% in test [2].

As to `Cc1ccnc(NC(=O)/C=C/c2cccs2)c1`, the activity in test [1] was 84.1%; in test [2] it was 81.5%.

On to `CC(C)(C)c1ccc(C(=O)O/N=C(\N)Cc2cccs2)cc1`, for which the results for the activity in test [1] and in test [2] were 98.6% and 77.5%, respectively.

Regarding `Clc1ccc(-c2nc3n(n2)Cc2ccccc2-3)cc1`, the activity in test [1] came out at 65.8%; in test [2], 76.6%.

As to `CCOC(=O)c1nn(-c2ccc3c(c2)CCN3C(C)=O)cc1O`, the results for the activity in test [1] and in test [2] were 47% and 47.6%, respectively.

Regarding `CN(C(=O)c1ccc(NC(=O)Cc2cccc(NC(=O)C3CCCN(S(=O)(=O)c4cccc([N+](=O)[O-])c4)C3)c2)cc1)C1CC1` (configuration not stated), the activity turned out to be 56.3% in test [1] and 36.1% in test [2].

Take `O=C(CCl)N(CCCNC(=O)C(F)(F)F)c1ccc([N+](=O)[O-])cc1`: the results for the activity in test [1] and in test [2] were 98.5% and 98.3%, respectively.

Regarding `O=S(=O)(c1ccc(Br)cc1)N1CCN(c2ccc3nnc(-c4ccccc4)n3n2)CC1`, the activity in test [1] is 76.2%; in test [2] it was 64.3%.

Turning to `CN(NC(=O)c1cccc(Cl)c1)c1nc(-c2ccccc2)nnc1C(F)(F)F`, the values for the activity in test [1] and in test [2] were 75.1% and 39.9%, respectively.

As to `c1ccc2c(c1)COc1c3cc4c(cc3nn1-2)OCO4`, the activity in test [1] was determined as 67.7%; in test [2], 53.8%.

Consider `O=C(NNC(=O)c1cc(OCC(F)(F)F)ccc1OCC(F)(F)F)c1cccc(C(F)(F)F)c1`, for which the activity was found to be 50.6% in test [1] and 44.2% in test [2].

As for `CC(=O)Nc1ccc2nc(-c3ccccc3)cn2c1`, the activity in test [1] worked out at 46.1%; in test [2], 52.6%.

In the case of `CSC(=Nc1ccccc1)N=C(SCc1ccccc1)N(C)C`, the activity in test [1] was found to be 96.8%; in test [2] it was 98.5%.

For `CCc1ccc(-c2cn3nc(C)c(C)nc3n2)cc1`, the activity in test [1] turned out to be 75.3%; in test [2], 63.9%.

Source of the values: PubChem BioAssay.
